Compound activity from PubChem BioAssay.
KKLEB cytotox – cytotoxicity in KKLEB CF airway cells, primary screen, cytotoxicity control for CF NF-kB inhibitor project, cell-based, uHTS, fluorescence assay plates. KKLEB CF airway cells viability, ATPlite luminescence, overnight; stronger effect = lower value; cells stimulated with P. aeruginosa culture filtrate. activity change (cytotoxicity), % at 5 µM. hit rate 0.36% among 360,000. AID 602141, 2011;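 active means corrected activity change at or below -50% at 5 µM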
TRAIL sens C8 – viability loss with TRAIL in NB7+C8 cells, primary screen, TRAIL sensitizer project, cell-based, ATPlite luminescence; inhibition (viability loss, TRAIL sensitization), % at 10 µM; hit rate 1% among 360,000;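 active means compounds causing at least 50% loss of cell viability in the single-dose screen, relative to plate controls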
PPC-1+TRAIL kill – compounds killing PPC-1 cancer cells with TRAIL present, primary screen, TRAIL potentiator project, ATPLite luminescence, uHTS. PPC-1 cells + TRAIL, ATPLite viability luminescence. cell killing (% activity), % at 4 µM or 5 µM. hit rate 0.41% among 220,000. AID 1443, 2008;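 active means cell killing above 50% in the first pass at 4 µM, then a duplicate retest at 5 µM averaging 50% or more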;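 further: plate controls were cells with TRAIL plus DMSO for no effect and medium-only wells lacking cells for full effect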
CF NFkB block – inhibitors of PAF-induced NF-kB signaling, primary screen, cell-based, GFP fluorescence, uHTS; AID 588850, 2011; hit rate 0.86% among 360,000; inhibition, % at 5 µM; KKLEB NF-kB-GFP reporter, GFP fluorescence overnight;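 active means at least 50% inhibition at 5 µM, scaled per plate between neutral and stimulator controls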;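 further: PAF is a Pseudomonas aeruginosa culture filtrate used as stimulus; plate controls were PAF-stimulated DMSO wells for no effect and unstimulated DMSO wells for full effect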
HIF-2a inh – HIF-2a reporter inhibitors, primary screen, luminescence, 786-0 RCC cells; 786-0 RCC cells HIF-2a reporter, luciferase luminescence, overnight; inhibition, % at 18.8 µM; hit rate 0.72% among 360,000; AID 624352, 2012;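 active means inhibition of the luminescence signal of 40% or more relative to plate controls, in a single-dose primary screen at 18.75 µM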
hiPSC survival – enhancers of single-cell hiPSC survival, primary screen, ATPlite luminescence; survival enhancement, % at 20 µM; 100% = ROCK inhibitor wells, 0% = DMSO; hit rate 0.044% among 360,000; in the data active means survival enhancement above about 18%;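 further: cells exposed to compounds for 16 hours before the ATP read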
CF NFkB inh conf – inhibitors of PAF-induced NF-kB signaling, retest, confirmation, cell-based, GFP fluorescence, single concentration; hit rate 64% among 1,300; shares compounds with CF NFkB block; inhibition, % at 5 µM; KKLEB CF airway cells, overnight; AID 602472, 2012; in the data active means inhibition above about 40%;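 further: stimulus PAF is a Pseudomonas aeruginosa filtrate and not platelet activating factor; plate controls were DMSO wells with stimulus for no effect and unstimulated DMSO wells for full effect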
HIF-2a inh conf – HIF-2a reporter inhibitor retest, confirmation, luminescence, 786-0 RCC cells | shares compounds with HIF-2a inh | HIF-2a luciferase reporter luminescence, overnight | inhibition, % at 18.8 µM | hit rate 56% among 1,800 | AID 651580, 2012;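 active means mean inhibition across four replicates of at least 40 percent at the single tested concentration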
HIF-1a cs – HIF-1a luciferase reporter signal reduction – MiaPaCa-2 cells, single concentration, counter-screen for HIF-2a inhibitor project, confirmation | hit rate 72% among 1,800 | shares compounds with HIF-2a inh | MiaPaCa-2 HIF-1a luciferase reporter, desferoxamine, overnight | inhibition, % at 18.8 µM;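 active means mean inhibition of the reporter signal across four replicates at the single tested dose of 50% or more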
Starred values were filed as active, the others as inactive; . = not tested or not shown. Compounds with a hit are over-represented: about 2.2% of the library has one in this group of screens.

SMILES	KKLEB cytotox	TRAIL sens C8	PPC-1+TRAIL kill	CF NFkB block	HIF-2a inh	hiPSC survival	CF NFkB inh conf	others
COc1ccc(-n2nnnc2C(c2cccc(OC)c2OC)N2CCC(n3c(=O)[nH]c4ccccc43)CC2)cc1 (stereo not given)	-23	-12	.	84*	10	2	41*
Cc1nn(Cc2ccccc2)c(C)c1C(=O)O	-10	-1	-4	5	16	1	.
O=C(Cn1nc(-c2ccc(Cl)cc2)ccc1=O)N1CCC2(CC1)OCCO2	-1	-11	9	19	8	0	.
O=CC(Br)P(=O)(N1CCOCC1)N1CCOCC1 (stereo not given)	-4	-3	-5	16	11	1	.
C=C1C(=O)OC2CC3(C)OC3C3OC3C3=CC(OC3=O)C12 (stereo not given)	-34	15	.	88*	61*	1	61*	HIF-2a inh conf=68*;HIF-1a cs=0
COc1ccc(-n2nnnc2C(c2cccs2)N2CCC(n3c(=O)[nH]c4ccccc43)CC2)cc1 (stereo not given)	-18	-10	.	79*	-23	1	97*
O=C(Cc1cccs1)N1Cc2ccccc2-n2nncc2C1	8	-13	.	-26	6	1	.
CC1=C2CCC3C(CCC4=CC(=O)CCC43C)C2CC1 (stereo not given)	-8	-1	.	23	-7	3	.
O=C(CCC(=O)N1CC2C[C@@H](C1)Cn1c2cccc1=O)NCCc1ccccc1	1	-1	.	-28	4	0	.
C[C@H]1O[C@@H](OC2CC[C@]3(C=O)[C@H]4CC[C@]5(C)[C@@H](C6=CC(=O)OC6)CC[C@]5(O)[C@@H]4CC[C@]3(O)C2)CC2OC(C)(C)OC21 (stereo not given in full)	-71*	48*	.	93*	51*	0	.	HIF-2a inh conf=33;HIF-1a cs=103*
O=c1[nH]c2ccccc2n1C1CCN(C(c2cccc3ccccc23)c2nnnn2Cc2ccccc2)CC1 (stereo not given)	-48	34	.	86*	-35	2	105*
COc1cccc(OCc2cc(C(=O)N3C[C@H]4C[C@@H](C3)c3cccc(=O)n3C4)no2)c1	6	-11	.	-1	-238	0	.
C=C1C(=O)OC2CC3(C)OC3CCC(C)=CC(OC(C)=O)C12 (stereo not given)	2	8	.	91*	16	-3	89*
COc1cc(C2c3cc4c(cc3CC3COC(=O)C32)OCO4)cc(OC)c1O (stereo not given)	-30	-12	.	54*	20	-3	71*
O=c1[nH]c(=S)[nH]c(O)c1N=Nc1ccc2c(c1)OCO2	1	17	20	-8	-230	1	.
CC(C)CN1Cc2cc(-c3ccccc3)ccc2-n2nncc2C1	-1	-6	.	-19	-59	1	.
CCOc1ccc(N2C(=O)/C(=C\c3cccs3)C(=O)NC2=S)cc1	.	.	-2	.	.	.	.
N#CC1c2ccccc2-n2nncc2CN1Cc1cc(Cl)cc(Cl)c1 (stereo not given)	-50	76*	.	90*	93*	-1	116*	HIF-2a inh conf=98*;HIF-1a cs=107*
